PubChem BioAssay AID526 (National Center for Advancing Translational Sciences (NCATS), 2006)
Screen size: about 67,000 compounds; fewer than 10 were called active. Calls follow the shape of the dose curve; as a rule, active = well fitted activation curve with a large enough effect (not every such curve was filed as active); inconclusive = small, poorly fitted or top-dose-only effect, or another doubt; inactive = no such curve, though single readings can be large or run the other way. Only a sample is shown.

Assay: Ubiquitin-GFP Assay
Settings: Ubiquitin-GFP reporter cells, proteasome inhibition, GFP fluorescence, untreated = 0%, 10 µM MG-132 = 100%; series mostly up to 45.9 µM; activation (GFP accumulation): at the top concentration
Text: NIH Chemical Genomics Center [NCGC]
NIH Molecular Libraries Screening Centers Network [MLSCN]
The ubiquitin-proteasome pathway is present within all eukaryotic cells and plays roles in normal cellular functions and disease-related dysfunction. Proteins are tagged with a poly-ubiquitin chain that targets them for the proteasome, a multimeric protease, that degrades the protein into peptides and free ubiquitin. The proteasome has a key role in regulating cell cycle and growth and is known to control the levels of cyclins and CDK inhibitors as well as tumor suppressor proteins. Additionally, the activation of NF- B is controlled by ubiquitin-labeling and degradation of the inhibitory protein I B . […] With this in mind, proteasome inhibitors such as MG-132 and PS-341 have been used to inhibit tumor cell growth.
A cellular assay for ubiquitin-proteasome function was used to find chemical probes of this pathway. The assay used an ubiquitin-GFP construct expressed in U2OS cells (BioImage). Under basal conditions little GFP can be detected as it is degraded by the proteasome. However, treatment of the cells with a proteasome inhibitor such as MG-132 results in a rise in GFP levels that can be detected in as little as four hours. We used the Acumen-Explorer laser plate cytometer having a 488 nm laser as an excitation light source to detect the GFP. Compounds were screened in 1536-well plates using qHTS with a concentration-titration series range that varied from 46 uM to 2.9 nM.
NCGC Assay Protocol Summary:
Cells (U20S ps 2042) expressing ubiquitin (G76V-GFP) were maintained in DMEM with Glutamax-1 and high glucose, 10% FBS, 1% (v/v) penicillin-streptomycin, 0.5 mg/mL Geneticin (G418). The cells were seeded in 1536-well plates using a solenoid-based dispenser at 700 cells/5ul in DMEM medium with Glutamax-1 and high glucose containing 0.5% FBS, w/o phenol red, 25 mM HEPES. The plates were incubated at 37 °C/5% CO2 overnight. Then 23 nl of MG-132 in DMSO was added to the control wells at a final concentration of 10 uM. Next, 23 nL of library compounds in DMSO were added to the sample wells. The plates were incubated for 4 hrs at 37 °C/5% CO2. Following this incubation the plates were read on the Acumen using a cell object definition of 15 to 100 um in width and depth and a window of Total Intensity of between 77,200 and 2,720,000 FLU to enumerate GFP-expressing cells.
The %Activity was determined from the basal and MG-132 treated control wells. %Activity was determined by normalizing to the difference in signal between basal cells (0% Activity) and cells incubated with 10 uM of the proteasome inhibitor MG-132 (100% Activity). Concentration-response curves were fitted to the signals arising from the GFP fluorescence.
Assay Protocol Summary Table
Sequence Parameter Value Description
2. Time O/N 37C incubation
4. Compound 23 nL Libraries (46 uM to 2.9 nM)
5. Time 4 hr 37C incubation
6. Detector Acumen Total Intensity, GFP fluorescence (488 ex/515 em)
Keywords: NIH Roadmap, MLSCN, MLI, MLSMR, BioImage, proteasome, ubiquitin-GFP, qHTS, NCGC

Activation (GFP accumulation), inactive:
Cc1cc(C(=O)O)c(S(C)(=O)=O)s1 4.58%
CCn1nnc(NC(=O)c2cc(Cl)c(OC)c(Cl)c2)n1 -4.01%
CCC(c1nnnn1C1CCCC1)N(Cc1cccs1)Cc1cc2cccc(C)c2[nH]c1=O (stereo unspecified) 2.3%
Cc1ccccc1CSc1nnc(-c2ccccn2)n1N 6.85%
Cn1c(=O)c(CCc2ccccc2)nc2cnc(Nc3ccccc3)nc21 10%
COc1ccccc1CN1CC2(CCN(S(=O)(=O)c3ccccc3)CC2)C1 -3.1%
CC(C)(O/N=C(\C(=O)N[C@@H]1C(=O)N2C(C(=O)[O-])=C(C[n+]3ccccc3)CS[C@@H]12)c1csc(N)n1)C(=O)O -4.26% [at 20.5 µM]
CCc1cc(Br)ccc1NC(=O)C1CCCO1 (stereo unspecified) -1.25%
O=C(O)c1c(Br)c(Br)c(Br)c(Br)c1C1c2ccc(O)cc2Oc2cc(O)ccc21 5.65% [at 9.17 µM]
CS(=O)(=O)N1CCC2(CC1)CN(c1ccncc1)C2 1.35%
NCC(=O)[C@@H](O)[C@H](O)[C@H](O)CO 1.45% [at 9.17 µM]
O=C(c1ccco1)N1CCC[C@@]2(CCN(c3ccccc3)C2)C1 -4.44%
Cc1ccc(-c2cc(C(F)(F)F)n3nc(C(=O)N4CCCC4)cc3n2)cc1 6.67% [at 9.17 µM]
CC(C)CSC[C@@H]1O[C@H](n2cnc3c(N)nccc32)[C@H](O)[C@@H]1O -1.11% [at 9.17 µM]
O=C(Nc1nc2ccc(S(=O)(=O)N3CCCC3)cc2s1)C1CCCO1 (stereo unspecified) 5.33%
O=C(Cn1ccc(=O)[nH]c1=O)Nc1ccc(C(=O)O)c(O)c1 -3.58% [at 9.17 µM]
CNc1cc(-c2c(C)noc2C)ncn1 7.32%
CCOC(=O)c1cc(C)sc1NC(=O)C1CCC1 2.63%
CC(Sc1sc(=S)sc1SC(C)C(=O)O)C(=O)O (stereo unspecified) 5.41%
CCCOc1ccc(-c2nc(N)n[nH]2)cc1 -14.6%
CC(C)NS(=O)(=O)c1ccc(CCC(=O)N2CCOCC2)cc1 2.5%
CCOC(=O)c1sc(/N=C/Nc2nc(C)c(C(=O)OCC)s2)nc1C 1.72%
CCCCCCCCCCCC(=O)O[C@H](CC(=O)O)C[N+](C)(C)C -2.55%
CC(=O)O[C@]1(C(C)=O)CC[C@@H]2[C@@H]3C=C(C)C4=CC(=O)CC[C@@]4(C)[C@H]3CC[C@]21C 1.15% [at 20.5 µM]
CCCSC1=C(C#N)C(c2ccccc2C)C(C(=O)OC)C(=O)N1 (stereo unspecified) -1.15%
Nc1ccc2[nH]cc(CCC(=O)O)c2c1 -1.62% [at 9.17 µM]
Cn1c(NC(=O)c2ccc3c(c2)OCO3)cc(=O)n(C)c1=O -2.17%
N#CCCn1c(=O)c(-c2cc(F)cc(F)c2)nc2cnc(Oc3ccccc3)nc21 -6%
CCCCNc1nc(C)nc2c1nc(-c1ccccc1)n2CCCCN(CC)CC 16.4%
Cc1ccc(N2CCN(S(=O)(=O)c3ccc(F)cc3)CC2)c(C)c1 -6.67%
CN(Cc1ccco1)c1cc(-c2ccccc2C(F)(F)F)ncn1 -2.57%
COCCn1c(=O)c(CCc2ccccc2)nc2cnc(N3CCNCC3)nc21 9.28%
CCCCN(CCCC)C(=O)CCS(=O)(=O)c1ccc2c(c1)n(C)c(=O)c(=O)n2C -6.4%
COc1cccc(-c2cc(NCCc3c[nH]c4ccc(OC)cc34)ncn2)c1 -1.75%
Cc1ccccc1N1CCN(S(=O)(=O)C[C@@]23CC[C@H](C[C@H]2NC(=O)[C@@H](N)CCS(C)(=O)=O)C3(C)C)CC1 -0.202%
O=C(C1CCN(S(=O)(=O)c2cnc[nH]2)CC1)N1CCN(Cc2ccc3c(c2)OCO3)CC1 9.52%
Nc1cc(OC(=O)c2ccccc2Br)nn1S(=O)(=O)c1ccccc1 -17.3%
CN1[C@@H]2CC[C@H]1CC(NC(=O)c1nn(C)c3ccccc13)C2 (stereo partly specified) -8.43%
O=C(/C=N/O)Nc1ccccc1 -1.72%
CCOc1ccccc1-n1c(SCC(=O)N2CCCC2)nnc1-c1ccoc1C 4.13%
CN1CCN(c2ncncc2-c2ccc(C(=O)N(C)C)cc2)CC1 -6.06%
O=C(c1cc(C(F)(F)F)cc(C(F)(F)F)c1)N1CCC2(CCCN(c3ccccn3)C2)CC1 -3.52%
COC(=O)Nc1nc2ccc(Sc3ccccc3)cc2[nH]1 -2.7% [at 20.5 µM]
CCOC(=O)C1CCN(C(=O)COc2cc(C)c(Br)c(C)c2)CC1 1.64%
COCCn1c(=O)c(C)nc2cnc(N(C)C)nc21 0.246%
Cc1ccc(S(=O)(=O)c2nc(NCCCn3ccnc3)sc2Cl)cc1 -1.98%
COc1ccccc1-c1cc(NCc2cccs2)ncn1 -4.8%
Cc1c(NC(=O)c2cccnc2)c(=O)n(-c2ccccc2)n1C 4.26% [at 20.5 µM]
COc1cccc(N2C(=O)CC(N3CCN(S(=O)(=O)c4ccccc4)CC3)C2=O)c1 (stereo unspecified) -2.38%
Cc1cc(C(F)(F)F)nn1CC(=O)N1CCCC1 0.102%
CC(=O)N1CCC2(CCCN(Cc3ccc(C#N)cc3)C2)CC1 -2.4%
CC(NC(=O)c1cc(-c2ccccc2)on1)c1ccccc1 (stereo unspecified) -6.8%
N#CCCn1cnc2ccccc21 -0.926%
O=C(CCN1C(=O)c2ccccc2C1=O)Nc1ccncc1 8.7%
Clc1ccccc1-c1cc(NCCN2CCOCC2)ncn1 -1.15%
CCCS(=O)(=O)N1CCCC(C(=O)NCc2ccco2)C1 (stereo unspecified) 10.3%
COc1ccc(-c2noc(CN(C)S(=O)(=O)c3ccc(C)cc3)n2)cc1 -7.56%
Cc1nc2cnc(Nc3ccccc3)nc2n(C[C@H]2CCCO2)c1=O 7.85%
COc1ccccc1CNc1cc(-c2ccccc2CN(C)C)ncn1 0.877%
CCn1c(=N)c(C(=O)NCCCOC)cc2c(=O)n3cccc(C)c3nc21 0%
Oc1ccc(Cn2cc[nH]c2=S)cc1 1.69%
O=C(Nc1cccc(F)c1)N1CCC2(CC1)CCN(S(=O)(=O)c1ccccc1)CC2 1.75%
CCOc1ccc(N=NS(=O)(=O)O)cc1 -2.9% [at 9.17 µM]
NC(=S)c1ccc(C(N)=S)o1 -0.962%
COc1ccc(CN2CC(C(=O)NCCN3CCN(c4ccccc4F)CC3)CC2=O)cc1 (stereo unspecified) 0.948%
COC(=O)c1ccc2c(c1)S(=O)(=O)NC(=NCCCN1CCOCC1)S2 -2.3%
CN(C(=O)CN(CCO)CC(=O)N(C)C(C)(C)Cc1ccccc1)C(C)(C)Cc1ccccc1 -2.13% [at 20.5 µM]
O=C(O)C1=CCCN(CCON=C(c2ccccc2)c2ccccc2)C1
CCS(=O)(=O)N1CCCC(C(=O)NCCCN(C)Cc2ccccc2)C1 (stereo unspecified) -17.9%
COC(=O)C1(S(=O)(=O)C2(C(=O)OC)CCCC2)CCCC1 -3.95%
CC(C)[C@H](CO)Nc1nc(Nc2cc(N)cc(Cl)c2)c2ncn(C(C)C)c2n1 4.86%
O=c1cc(-c2ccc(O)c(O)c2)oc2cccc(O)c12 -3.85%
CC(C)NC[C@H](O)c1ccc2ccccc2c1
CCOC(=O)c1sc(NC(=O)CSc2nnc(-c3ccco3)o2)c(C(=O)OCC)c1C 0.862%
CN1CCN(Cc2nc3c(c(=O)n(C)c(=O)n3C)n2Cc2cccc3ccccc23)CC1 7.76%
O=C(O)[C@@H](S)[C@H](S)C(=O)O 4.35% [at 9.17 µM]
COC(=O)c1ccc(NC(=O)C(C)N2C(=O)c3ccccc3C2=O)cc1 (stereo unspecified) 18%
CC(=O)N1CCC2(CC1)CCN(c1ccncc1)CC2 -6.67%
COCCn1c(=O)c(-c2ccc(OC)cc2)nc2cnc(Oc3cccc(Cl)c3)nc21 1.07%
Cc1cccc(OCc2nnc(SCn3nnc4ccccc4c3=O)o2)c1 5.55%
Fc1cccc(/C=N\N=C/c2cccc(F)c2)c1 0.0487%
COc1ccc(CNc2ncnc3ccc(-c4cccnc4)cc23)c(OC)c1 2.78%
CC(C)(C)Nc1c(N)c(=O)oc2ccccc12 -4.55% [at 9.17 µM]
COc1ccccc1N1CCN(C[C@@H]2CN3C(=O)N(C)c4ccccc4C3=N2)CC1 1.28%
CC[C@]1(C)CC(=O)NC1=O
Cc1cc(=O)[nH]c(SCc2cc(Cl)ccc2OC(F)F)n1 -2.36%
COc1ccc(NC(C)=O)cc1NC(=O)CN1CCN(C2c3ccccc3-c3ccccc32)CC1 6.87%
COCC(=O)Nc1nnc(COc2ccccc2)s1 2.01%
O=C(O)Cc1ccc(-c2ccccc2)cc1 -6.38% [at 20.5 µM]
CCCS(=O)(=O)N1CCN(C(=O)c2cccs2)CC1 5.32%
CC1=C(C(=O)OC2CCCCC2)C(c2cccnc2)n2ncnc2N1 (stereo unspecified) 0%
C1=C(N2CCOCC2)/C(=C/c2nc3ccccc3[nH]2)CC1 -10.8% [at 9.17 µM]
O=C(CSc1nnc(-c2cccnc2)n1Cc1ccco1)c1ccc(Cl)cc1 -0.562%
CC(C)(CSc1nncn1/N=C/c1ccco1)NS(=O)(=O)c1ccc(Cl)cc1 -1.69%
CCC(c1nnnn1Cc1ccco1)N(CCc1ccccc1)Cc1cc2cccc(C)c2[nH]c1=O (stereo unspecified) 0.917%
CC(C(=O)O)N1C(=O)c2cccc3cccc1c23 (stereo unspecified) -5.36%
CC[N+](C)(CC)CCC[n+]1c(-c2ccccc2)c2cc(N)ccc2c2ccc(N)cc21 17.1% [at 20.5 µM]
CC1(C)S[C@@H]2[C@@H](NC(=O)[C@@H](N)c3ccccc3)C(=O)N2[C@H]1C(=O)O 0%
Cc1ccc(CNC(=O)C2CC(=O)N(C3CCCCCCC3)C2)cc1 (stereo unspecified) -1.72%
COc1ccccc1-n1nnnc1S(=O)(=O)Cc1ccc(Cl)cc1 -7.5%
Cc1nc(N2CCN(c3ncccn3)CC2)c2oc3ccccc3c2n1 1.72%
CSc1ccc(S(=O)(=O)Nc2cccc(F)c2)cc1 -0.229%
O=C(NCc1cccs1)C1CCN(S(=O)(=O)c2ccc3c(c2)OCCO3)CC1 -1.96%
O=S(=O)(O)c1ccc(O)c2ncccc12.O=S(=O)(O)c1ccc(O)c2ncccc12.[Zn] 2.9% [at 9.17 µM]
CN(C)c1ccc(CNC23CN4CN(CN(C4)C2)C3)cc1 -1.33%
CCCn1c(C(O)c2cc(OC)ccc2OC)nc2ccccc21 (stereo unspecified) -12.9%
